# HT1080NT lethal: kills 2HG-producing HT-1080-NT fibrosarcoma cells; AID 686970; HT-1080-NT fibrosarcoma viability, CellTiter-Glo ATP luminescence, 48 h; Potency, µM (top dose mostly 46.1 µM), hits mostly cytotoxic; actives 1.6% (n = 360,000);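 further: NT is the 2HG producing partner of a matched IDH1 knockdown line; nearly all actives have a fitted effect of over 55% in size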
#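 750 cells/well, RPMI + 5% FBS; 2 h settle, compound pin-transfer, 48 h at 37 degrees C. CellTiter-Glo 10 min RT, luminescence. Normalized to DMSO and media-only wells.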
# HT1080 IDH1KD tx: kills HT-1080 cells with IDH1 knockdown; Potency, µM (highest dose often 46.1 µM), usual class: cytotoxic; actives 2% (n = 360,000); HT-1080 IDH1 knockdown viability, ATP luminescence, 48 h
#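 Knockdown cells (IDH1KD HT-1080) received compounds 2 h after plating at 750 cells/well and were kept 48 h at 37 °C in 5% FBS RPMI. A CellTiter-Glo luminescence read gave % activity for curve fitting.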
# KB-V1 MDR tox: KB-V1 MDR subline cytotoxicity. KB-V1 MDR cells viability, CellTiter-Glo, 72 h. Potency, µM (top dose mostly 46.1 µM), hits mostly cytotoxic. actives 3.4% (n = 400,000). AID 1347076; further: nearly all actives have a fitted effect of over 60% in size
#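 Luminescent ATP read-out (CellTiter-Glo, 10 min) measures survival of drug-selected KB-V1 MDR cells after 72 h, 37 degrees C compound exposure. Medium: phenol-red-free DMEM, 10% FBS. Values from fitted concentration-response curves.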
# KB-3-1 cytotox: kills parental KB-3-1 adenocarcinoma cells | KB-3-1 viability, CellTiter-Glo ATP luminescence, 72 h | Potency, µM (top dose mostly 46.1 µM), most hits filed as cytotoxic | actives 1.4% (n = 400,000); further: nearly all actives have a fitted effect of over 60% in size
#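 Luminescent ATP read-out (CellTiter-Glo) measures survival of drug-naive KB-3-1 cells after 72 h compound exposure at 37 °C. Titration series was screened from lowest to highest concentration, with DMSO vehicle plates as background controls.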
# Numbers stand for hits; i = inactive; ? = inconclusive; nt = no result given; [ ] = remark or other dose. Rows were chosen to be rich in hits. Some 5.7% of all compounds tested hit in one or more screens of this group. The call rests on the fitted dose curve; in most records, active means well fitted curve in the direction sought with a large enough effect; inconclusive means small, poorly fitted or top-dose-only effect, or another doubt; inactive means no such curve, though single readings can be large; an effect the other way counts as inactive or inconclusive.
SMILES,HT1080NT lethal,HT1080 IDH1KD tx,KB-V1 MDR tox,KB-3-1 cytotox
CCc1ccccc1NC(=O)CSc1nc2c(c(=O)[nH]1)CN(Cc1ccccc1OC)CC2,nt,nt,i,i
CCn1cc(S(=O)(=O)c2ccc(Cl)cc2)c(=O)c2cc(OC)ccc21,i,i,15µM,i
Cn1c(=O)c2c(nc(SCCN3CCCCC3)n2Cc2ccc(Cl)cc2)n(C)c1=O,?,i,i,i
O=c1cc(-c2ccc([N+](=O)[O-])cc2)c2ccc(O)cc2o1,?,?,i,i
Cc1c(C(=O)OCC(C)C)[nH]c2c1C(=O)CC(c1cccs1)C2 (stereo not drawn),1.6µM,1.3µM,?,?
C=C1C(=O)OC2C=C(CO)CCC=C(CO)CC(OC(=O)C(C)C)C12 (stereo not drawn),i,13µM,i,?
CC(=O)Nc1cc(C(=O)N(C)Cc2ccco2)ccc1Sc1ccc(Cl)cc1,i,i,2.91µM,i
CC(=O)Nc1ccc(NC(=O)Cn2c(=O)n(-c3ccccc3)c(=O)c3oc4ccccc4c32)cc1,i,i,i,i
COc1ccc(C=C(C#N)c2ccc(OC)cc2)cc1,i,i,?,18.4µM
Cc1ccc(Cn2nc(C)c(NC(=O)CCCn3nc([N+](=O)[O-])c(Cl)c3C)c2C)cc1,i,i,?,i
COc1ccc(Cl)cc1NC(=O)CN(C)S(=O)(=O)c1ccc2c(c1)CCCN2C(C)=O,nt,nt,i,?
COc1cc(-c2cnc3c(NC=O)cc(-c4ccccc4Cl)cn23)cc(OC)c1OC,?,?,3.26µM,1.03µM
CN1CCN(c2nc(-c3ccc(Br)cc3)nnc2-c2ccccc2)CC1,?,21µM,26µM,i
CC(C)(C)C1CCC(=NNc2ccc(S(N)(=O)=O)cc2[N+](=O)[O-])CC1 (stereo not drawn),?,18µM,i,?
COc1cc2c(O)c3c(c(-c4ccc5c(c4)OCO5)c2cc1OC)C(=O)OC3,2.5µM,2.5µM,4.6µM,15µM
Cc1cccc(-c2nc3nc(C)cc(NCc4ccccc4Cl)n3n2)c1,nt,nt,?,i
CCOC(=O)c1c(C)[nH]c(C)c1C(=O)COC(=O)c1cccc(S(=O)(=O)N(CC)CC)c1,i,i,i,i
Cc1ccccc1Cn1c(C)c(CNCCCc2ccccc2)c(C(=O)O)c1C,nt,nt,?,i
Cc1ccc2c(c1)c(N=Nc1cccc(C(=O)O)c1)c(O)n2C,i,i,i,i
CN(C)c1ncc(S(=O)(=O)c2ccc(Cl)cc2)c(-c2ccccc2)n1,i,i,i,i
CC1CN(Cc2nc3c(c(=O)n(C)c(=O)n3C)n2CCc2ccccc2)CC(C)O1 (stereo not drawn),i,i,i,i
CCNC(=S)NNC(=O)c1cc(-c2cccc(C)c2)nc2ccccc12,?,6.3µM,?,?
O=C(CCCc1ccccc1)NC(c1ccco1)c1cc(Cl)c2cccnc2c1O (stereo not drawn),nt,nt,i,?
COc1ccccc1OCc1ccc(C(=O)Nc2ccccc2)cc1,i,i,i,i
CCOC(=O)c1c(C)c(C(=O)NC2CCCCCC2)c(C)n1C,i,i,8.2µM,i
SMILES,HT1080NT lethal,HT1080 IDH1KD tx,KB-V1 MDR tox,KB-3-1 cytotox
c1coc(CNc2ncnc3c2nc2n3CCCC2)c1,nt,nt,i,?
O=C(CSc1nc(-c2ccccc2)c(-c2ccccc2)o1)Nc1nnc(-c2ccccc2)s1,i,i,7.3µM,i
O=C(Nc1nc(-c2cc(Cl)sc2Cl)cs1)c1cccs1,?,11.6µM,?,?
COc1ccccc1C(=O)NC1(C(F)(F)F)C(=O)NC(C)=C1C#N (stereo not drawn),nt,nt,i,i
CCC1CCCCN1C(=O)c1cc(COc2ccc3ncccc3c2)on1 (stereo not drawn),i,?,1.64µM,4.11µM
CCc1ccc(C(=O)NC2=NC(c3cc(OC)ccc3OC)CC(=O)N2)cc1 (stereo not drawn),nt,nt,i,i
Nc1nc(Nc2ccccc2)nc(NCc2ccco2)c1[N+](=O)[O-],i,i,16.4µM,i
COc1cc2c(cc1OC)CN(Cc1ccccc1)CC2,i,i,i,i
COC(=O)CC1(C(=O)OC)Oc2ccc(Br)cc2C(=O)N1c1cc(Cl)c(Cl)cc1Cl (stereo not drawn),?,i,10.3µM,?
CC(C)CNC(=S)Nc1ccc(Oc2ccccc2)cc1,i,i,16µM,21µM
